Reference: PubChem BioAssay (NCI)
Where “and” joins values, the source holds several entries; their conditions need not be identical. Equal values may be shown once. Compounds without any hit were thinned out: in the full panel of roughly 79,000, 15% have a hit. Unmarked numbers belong to inactive results. Calls of active or inactive are those of the source. No stated cut-off is given here; in the data, active means growth inhibition above about 70%; inactive means the rest.

Assay: NCI Yeast Anticancer Drug Screen. Data for the mec2-1 strain (AID 157)
Details: S. cerevisiae mec2-1 strain, hits give high values
Method: Growth inhibition of yeast strains with defined genetic alterations is measured as a screen for potential anti-cancer activity. Selected strains with alterations in DNA damage repair or cell cycle control were exposed to compounds and growth inhibition was measured relative to vehicle treated controls. The strain used in this assay is mec2-1

[1] = at 5.0 µM (retest, dose inferred, filed as 0.5)
[2] = at 50.0 µM (retest, dose inferred, filed as 5.0)

SMILES | growth inhibition [1] | growth inhibition [2] | growth inhibition (at 50.0 µM)
CC(C)c1ccc(C(=O)OC2CCCC2)cc1 | 9% | 100% (active) | 99.2% (active)
O/N=C1\c2ccccc2-c2ccc(F)cc21 | 7% | 73% (active) | 84.2% (active)
O=C1CCC2(C=C(Br)C(=O)C(Br)=C2)O1 | 46% | 96% (active) | 93.5% (active)
N#Cc1ccc(Br)cc1[N+](=O)[O-] | 41% | 63% | 93.2% (active)
Cc1ccccc1N=C(N)Nc1ccccc1C (tested in a mixture with another compound) | -2% | 7% | 27.8%
CC(C)=CCCC(C)C1=C(O)C(=O)C(C)=CC1=O (configuration not stated) | 19% | 98% (active) | 93.3% (active)
NC(=Nc1nc(-c2ccccn2)cc2ccccc12)c1ccccn1 | 54% | 66% | 67.7%
Cc1ccc(NC(=S)C#N)cc1Cl | 34% | 44% | 43.4%
C=CC(=O)OCCOCc1ccccc1 | -3% | 12% | –
O=C1/C(=C/c2ccccn2)CCc2ccccc21 | 17% | 95% (active) | 89.5% (active)
CC1=NN(c2ccccc2)C(=O)C1(Br)Br | 44% | 71% (active) | 94% (active)
CCN1CCCC(Nc2cc(C)nc(/N=C(/N)Nc3ccc(Cl)c(Cl)c3)n2)C1 (configuration not stated) | 32% | 98% (active) | 92% (active)
O=C(NNC(=S)NC1OC(CO)C(O)C(O)C1O)c1cccc(C(=O)NNC(=S)NC2OC(CO)C(O)C(O)C2O)n1 (configuration not stated) | – | – | 19.9% and -22.6%
COc1ccc(C(C)=O)cc1OC | – | – | -7.9% and -3.4%
CCCCCC(Br)C(Br)CC(Br)C(Br)CCCCCCCC(=O)c1ccc2ccccc2c1O (configuration not stated) | – | – | -2.05% and 0.5%
Cc1cc(C#N)c(=S)n(C2OC(CO)C(O)C(O)C2O)c1C (configuration not stated) | – | – | 9.25% and 8.65%
CN(C)C=C(S(C)(=O)=O)S(C)(=O)=O | – | – | -2.05% and -9.9%
O=C1Nc2ccccc2C(=O)C1=Ic1ccccc1 | – | – | -11.6% and -15.4%
CCCCC(CC)CCC(C)OC(=O)CCl (configuration not stated) | – | – | -2.8% and -6.75%
